Sampled rows, rich in hits. Any-hit rate of the full collection: about 7.3%.
FLuc modulator – inhibits or activates purified firefly luciferase, miR-21 counter-screen | P08659 | purified FLuc, Km substrates, luminescence inhibition | Potency, µM (highest dose often 57.5 µM), hits mostly inhibitors | 360,000 compounds, 6.9% hits | AID 588342; note: nearly all actives have a fitted effect of over 55% in size
Target sequence (P08659 whole entry, looked up): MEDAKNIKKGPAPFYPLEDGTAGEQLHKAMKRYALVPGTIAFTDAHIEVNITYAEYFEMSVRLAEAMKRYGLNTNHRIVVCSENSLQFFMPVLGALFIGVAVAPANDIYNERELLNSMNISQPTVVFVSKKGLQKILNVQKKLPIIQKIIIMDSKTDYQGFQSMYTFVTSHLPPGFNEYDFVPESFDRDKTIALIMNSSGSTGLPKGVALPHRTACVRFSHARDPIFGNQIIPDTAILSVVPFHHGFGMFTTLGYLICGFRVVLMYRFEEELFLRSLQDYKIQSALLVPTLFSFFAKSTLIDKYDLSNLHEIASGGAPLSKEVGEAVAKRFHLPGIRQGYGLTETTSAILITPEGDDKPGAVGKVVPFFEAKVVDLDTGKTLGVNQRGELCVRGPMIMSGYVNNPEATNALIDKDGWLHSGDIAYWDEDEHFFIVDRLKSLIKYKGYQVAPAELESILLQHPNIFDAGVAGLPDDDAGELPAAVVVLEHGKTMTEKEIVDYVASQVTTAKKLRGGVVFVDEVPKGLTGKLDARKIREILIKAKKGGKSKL
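Purified P. pyralis luciferase (10nM final) with 10uM D-luciferin and 10uM ATP (Km levels) in 50mM Tris acetate pH 7.5, 10mM Mg acetate, 0.01% Tween-20, 0.05% BSA; qHTS 6-point titration, ~60 µM downward; luminescence read.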
KinaseGlo FLuc – counter-screen: inhibitors of Kinase-Glo firefly luciferase. Kinase-Glo luciferase, ATP luminescence, 8 min. Potency, µM (series often up to 38.3 µM), actives largely listed as inhibitors. 200,000 compounds, 0.28% hits. AID 1379; note: nearly all actives have a fitted effect of over 60% in size
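Compound is pinned into ATP-containing buffer (10 uM ATP, imidazole pH 7.2, 7 mM MgCl2). Kinase-Glo luciferase reagent is then added. Light output is recorded following an 8-min room-temperature incubation.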
NPC1 promoter act – activators of NPC1 promoter | Huh7 NPC1 promoter luciferase reporter, 24 h | Potency, µM (doses to about 9.22 µM), hits mostly activators | 320,000 compounds, 2.4% hits | AID 485313; note: nearly all actives have a fitted effect of over 60% in size
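Luminescence from an NPC1 promoter-driven luciferase reporter in stably transfected Huh7 cells was measured after 24 h compound treatment at 37 °C, followed by 10 min ambient incubation with luciferase detection reagent.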
SMN2 splice up – increases expression of the SMN2 splice variant; HEK293 SMN2-luciferase splicing reporter, luminescence, 30-36 h; Potency, µM (titrated, usually from 46.1 µM), actives largely listed as activators; 210,000 compounds, 2.8% hits; note: nearly all actives have a fitted effect of over 55% in size
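HEK293 cells carry an SMN2 […]–luciferase reporter in which exon 7 inclusion puts luciferase in frame. Cells were plated 10-12 h before compound addition, then incubated 30-36 h at 37C. ONE-Glo luminescence was read; sodium butyrate at 4.5 mM final served as control.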
Rab9 promoter act – Rab9 promoter activation. Huh7 Rab9 promoter-luciferase reporter, luminescence, 24 h. Potency, µM (doses to about 9.22 µM), hits mostly activators. 320,000 compounds, 2.8% hits; note: nearly all actives have a fitted effect of over 60% in size
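Measured in stably transfected Huh7 cells bearing a Rab9 promoter–luciferase construct: 24 h compound treatment at 37 °C, followed by luminescence detection.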
Hits are given with their value; – = inactive; ? = inconclusive; · = not tested or not shown. Calls come from the whole dose curve; as a rule, active = well fitted curve in the direction sought with a large enough effect; inconclusive = small, poorly fitted or top-dose-only effect, or another doubt; inactive = no such curve, though single readings can be large; an effect the other way counts as inactive or inconclusive.

SMILES	FLuc modulator	KinaseGlo FLuc	NPC1 promoter act	SMN2 splice up	Rab9 promoter act
N#Cc1ccc(NCC(=O)Nc2ccc3c(c2)OCCO3)cc1	?	–	–	–	–
N/C(=N\OC(=O)C1CCCCC1)c1cccc([N+](=O)[O-])c1	10.7µM	–	–	–	–
CCCCc1nn2c(=O)cc(COC(=O)c3ccc(NC(=O)C(CC)CC)cc3)nc2s1	–	·	·	·	·
COc1ccc(Cn2c(=O)sc3ccccc32)cc1	–	–	–	?	–
CCCOc1ccc(CC2C(=O)Nc3ccc(Br)cc32)cc1 (centres undefined)	–	·	·	·	·
Fc1cccc(-n2ncc3c2ncn2nc(COc4ccc(Cl)cc4)nc32)c1	–	·	·	–	·
NC(=O)C1CCN(c2nc(-c3ccc4occc(=O)c4c3)cs2)CC1	?	·	?	·	2.5µM
Cc1cc(Nc2ccc(N(C)C)cc2)n2ncnc2n1	17µM	·	–	·	–
COc1cccc(CNC(=O)Cn2nc3c(cc2=O)CCCC3)c1OC	–	·	·	·	·
CCOC(=O)Cc1cc(=O)n2[nH]c(-c3ccccc3)cc2n1	?	–	–	–	–
O=C(CSc1ccc(-c2ccccc2)nn1)N1CCOCC1	–	–	–	6.3µM	–
O=C(N/N=C/c1c(F)c(F)c(F)c(F)c1F)c1ccc(Cn2cc(Br)cn2)o1	–	–	–	–	–
CN(C)c1ccc(/C=C2\SC(N3CCCCC3)=NC2=O)cc1	0.54µM	·	?	·	–
CCc1ccc(C(=O)CC2(O)C(=O)N(CCc3ccccc3)c3ccc(Cl)cc32)cc1 (centres undefined)	–	·	·	–	·
COc1ccc(-c2nc3ccccc3s2)cc1NC(=O)COc1ccc(C)cc1	–	·	·	1.3µM	·
CCCNC(=O)c1cc(-c2ccc3c(c2)OCO3)on1	3.8µM	·	0.63µM	·	0.56µM
COc1ccc(/C(C)=N/N2C(=O)c3ccccc3NC2c2ccc(O)c(OC)c2)cc1 (centres undefined)	13µM	·	–	·	?
COc1cc(NC(=O)/C=C/c2ccccc2)c(C(=O)O)cc1OC	6µM	·	–	·	–
O=Cc1ccc(OCc2ccc3c(c2)OCO3)cc1	4.78µM	·	–	·	–
CCN(CC)c1cc(C)c2cc(NC(=O)/C=C/c3ccccc3OC(C)C)ccc2n1	–	·	·	–	·
NC(=O)c1cnn(-c2cc(Oc3ccccc3)ncn2)c1N	?	–	3.2µM	·	2.5µM
Cc1ccc2c(CN3CCC(C)CC3)cc(=O)oc2c1C	17µM	·	?	·	?
Cc1ccccc1N1CCN(S(=O)(=O)c2nnc(NC(=O)c3ccc(C(C)C)cc3)s2)CC1	24µM	·	·	·	·
C/C(=C\C(=O)O)C(=O)Nc1nccs1	–	–	–	–	–
COc1cccc(NC(=S)NN=C2CCCCCC2)c1	8.49µM	–	3.55µM	14.1µM	3.16µM
SMILES	FLuc modulator	KinaseGlo FLuc	NPC1 promoter act	SMN2 splice up	Rab9 promoter act
COc1cc(Cl)ccc1OCc1cc(C(=O)NC(C)Cc2cccnc2)no1 (centres undefined)	8.5µM	·	?	·	?
COc1ccc(NC(=O)Nc2ccc3nonc3c2)cc1	?	·	?	·	3.5µM
COc1cccc(NC(=O)CSC2=Nc3ccccc3C3=NC(CC(=O)NCCc4ccccc4)C(=O)N23)c1 (centres undefined)	–	·	·	·	·
CCOc1cccc(CC(=O)Nc2ccc3nc(N4CCCCC4)cc(C)c3c2)c1OCC	–	·	·	·	·
CC1=NN(c2ccccc2)C(=O)C1=C(C)C	–	–	–	–	–
Cc1ccccc1CSc1cn(CCNC(=O)c2cccs2)c2ccccc12	–	·	·	–	·
Cc1cccnc1NC(=S)Nc1ccc(F)cc1F	?	–	–	·	–
CC(C)N=c1scc(-c2ccco2)n1/N=C/c1ccc(O)c(O)c1	9.5µM	–	–	?	–
COc1cccc(/C=N/N2C(=O)NC3(CCCCC3)C2=O)c1O	13.5µM	–	–	–	–
NC(=O)c1ccccc1NC(=O)/C=C/c1ccccc1	6µM	?	?	?	1.8µM
COc1cccc(NC(=O)CCc2c(C)nc3c4cccnc4nn3c2C)c1	–	·	·	–	·
CC(C)C(=O)Nc1cccc(-c2cnc3ccccc3n2)c1	15µM	–	?	–	?
Clc1ccc(-c2cn3ccccc3n2)cc1	0.67µM	·	0.71µM	·	0.45µM
O=c1c2ccccc2cnn1CCOc1cccc(Br)c1	9.5µM	·	3.5µM	·	?
CCn1c(SCC(=O)NCCc2ccccc2)nnc1-c1cccs1	–	–	–	–	–
CCOC(=O)C1=C(CN2CCC(C(=O)OCC)CC2)NC(=O)NC1c1ccc(Cl)cc1 (centres undefined)	–	·	·	–	·
COC(=O)c1cc(/C=C/c2ccccc2)on1	?	–	–	–	–
Cc1ccccc1-c1nnc(-c2ccc(Cl)cc2)o1	6.7µM	–	?	·	4µM
O=C(/C=C/c1c(F)cccc1Cl)Nc1cccnc1	3.8µM	·	1.6µM	·	4µM
COc1ccc2cc(CNc3ccc(C)cc3)c(=O)n(CC(=O)Nc3cccc(C(F)(F)F)c3)c2c1	–	·	·	·	·
CCc1ccccc1NC(=O)Nc1cc(C(=O)NCc2ccccc2OC)ccc1N1CCCC1	–	·	·	·	·
O=C(N/N=C/c1cn(-c2ccccc2)nc1-c1ccc2c(c1)OCCO2)c1ccncc1	–	–	?	11.2µM	?
CC(C)NC(=S)N/N=C/c1ccc2c(c1)OCCO2	6.7µM	–	–	–	?
O=C(COc1ccccc1Cl)Nc1ccccc1C(=O)Nc1cccc(C(=O)O)c1	7.6µM	·	?	·	?
CC(C)OC(=O)CSc1ncnc2c1cnn2-c1ccccc1	8.5µM	–	–	–	–
SMILES	FLuc modulator	KinaseGlo FLuc	NPC1 promoter act	SMN2 splice up	Rab9 promoter act
CC(=O)Nc1ccc(C(=O)CSc2nnnn2C)cc1	–	·	–	·	–
Cc1noc(Cn2c(=O)c3ccccc3n(CC(=O)Nc3ccc(F)cc3F)c2=O)n1	–	·	·	·	·
O=C(COc1ccc(F)cc1Cl)NC1CCCCCC1	8.5µM	·	4µM	·	2.2µM
CC(O)[C@@H](O)[C@H]1CNc2nc(N)[nH]c(=O)c2N1 (some centres undefined)	·	–	·	–	·
COc1ccc(Nc2nc(N)nc(CSc3nnc(N)s3)n2)cc1	?	–	?	–	?
CN1N=C(/C=C/c2ccccc2)CCC1=O	?	?	–	?	?
CC(=O)c1ccc(NC(=O)/C(Cl)=C/c2ccccc2)cc1	0.953µM	–	3.55µM	?	3.98µM
COc1ccc(NC(=O)c2cnn(-c3ccc(C)cc3)c2-n2cccc2)cc1Cl	–	·	·	·	·
COCCN=c1scc(-c2ccco2)n1/N=C/c1ccc(O)c(O)c1O	17µM	–	–	–	–
Cn1ccsc1=NC(=O)c1ccc(CS(C)(=O)=O)cc1	?	·	–	·	–
CCOC(=O)c1c(NC(=O)c2cccs2)sc(C)c1CC	–	–	–	–	–
COc1cc(C(=O)N/N=C/c2cn(Cc3ccccc3)c3ccccc23)ccc1O	16.9µM	·	–	·	–
CCc1nc(Nc2ccc3c(c2)OCCO3)c2oc3ccccc3c2n1	27µM	–	–	–	–
NC(=O)NC(N)=O	·	·	·	–	·
